{"source": "PubChem BioAssay (NCATS)", "note": "Records with an inconclusive call do not appear. Where a call stands in place of a potency, no number is given. The source made the active and inactive calls. The call rests on the fitted dose curve. Potency means the concentration at half of the fitted maximal effect.", "data": [{"experiment": "Primary qHTS for inhibitors of SARS-S pseudo-typed particle cell entry (AID 1479145); further: nearly all actives have a fitted effect of over 45% in size", "settings": "SARS-S pseudotyped particle cell entry, luciferase reporter; series mostly up to 57.1 µM", "values": [{"smiles": "OC(CCN1CCCCC1)(c1ccccc1)C1CC2C=CC1C2", "note": "(stereo not given)", "Potency": "inactive"}, {"smiles": "CN(C)CCn1nnnc1SCC1=C(C(=O)O)N2C(=O)[C@@H](NC(=O)Cc3csc(N)n3)[C@H]2SC1", "Potency": "inactive"}, {"smiles": "COc1cc(OC)cc(OC)c1", "Potency": "inactive"}, {"smiles": "CC(C)(C)CC(=O)OCC(=O)[C@@]1(O)CC[C@H]2[C@@H]3CCC4=CC(=O)C=C[C@]4(C)[C@H]3[C@@H](O)C[C@@]21C", "Potency": "inactive"}, {"smiles": "CO/N=C(/C(=O)N[C@@H]1C(=O)N2C(C(=O)O)=C(Cn3nnc(C)n3)CS[C@H]12)c1csc(N)n1", "Potency": "inactive"}, {"smiles": "O=C(O)CCc1nc(-c2ccccc2)c(-c2ccccc2)o1", "Potency": "inactive"}, {"smiles": "O=[N+]([O-])c1nccn1CO[C@@H](CO)[C@H](O)CO", "Potency": "inactive"}, {"smiles": "CC(C)c1cc2c(cc1S(=O)(=O)O)[C@@]1(C)CCC[C@@](C)(C(=O)O)[C@@H]1CC2", "Potency": "inactive"}, {"smiles": "CC1(C)[C@H](C(=O)O)N2C(=O)C[C@H]2S1(=O)=O", "Potency": "inactive"}, {"smiles": "O=C(CCCCCCCCC#CI)Oc1ccccc1", "Potency": "inactive"}, {"smiles": "C[N+]1(CC2COC(c3ccccc3)(c3ccccc3)O2)CCCCC1", "note": "(stereo not given)", "Potency": "inactive"}, {"smiles": "C[C@H](N)C(=O)N[C@@H](C)C(=O)NC1[C@H]2CN(c3nc4c(cc3F)c(=O)c(C(=O)O)cn4-c3ccc(F)cc3F)C[C@@H]12", "note": "(stereo not given in full)", "Potency": "inactive"}, {"smiles": "CC(=O)OCC(=O)[C@@]1(O)CCC2C3CCC4=CC(=O)CC[C@]4(C)C3[C@@H](O)C[C@@]21C", "note": "(stereo not given in full)", "Potency": "inactive"}, {"smiles": "Cc1cc(C(C)(C)C)c(O)c(C)c1CC1=NCCN1", "Potency": "inactive"}, {"smiles": "CC(=O)Oc1c(C)c(C)c2c(c1C)CC[C@@](C)(CCC[C@H](C)CCC[C@H](C)CCCC(C)C)O2", "Potency": "inactive"}, {"smiles": "CCN[C@H]1C[C@H](C)S(=O)(=O)c2sc(S(N)(=O)=O)cc21", "Potency": "inactive"}, {"smiles": "Cc1cccc(N(C)C(=S)Oc2ccc3c(c2)C2CCC3C2)c1", "note": "(stereo not given)", "Potency": "inactive"}, {"smiles": "CC1(C)O[C@@H]2C[C@H]3[C@@H]4CCC5=CC(=O)CC[C@]5(C)[C@@]4(F)[C@@H](O)C[C@]3(C)[C@]2(C(=O)CCl)O1", "Potency": "inactive"}, {"smiles": "CSc1ccc(C(=O)c2[nH]c(=O)[nH]c2C)cc1", "Potency": "inactive"}, {"smiles": "O=C(O)/C=C/c1ccc(Cn2ccnc2)cc1", "Potency": "inactive"}, {"smiles": "NC(=O)C1(N2CCCCC2)CCN(CCCC(=O)c2ccc(F)cc2)CC1", "Potency": "inactive"}, {"smiles": "Cc1c(C)c2c(c(C)c1OC(=O)CCC(=O)OCCO)CC[C@@](C)(CCC[C@H](C)CCC[C@H](C)CCCC(C)C)O2", "Potency": "inactive"}, {"smiles": "O=C(O)C(=O)Nc1cccc(-c2nn[nH]n2)c1", "Potency": "inactive"}, {"smiles": "O=C1c2ccccc2C(=O)C1c1ccccc1", "Potency": "inactive"}, {"smiles": "O=C(OCC(COC(=O)c1cccnc1)(COC(=O)c1cccnc1)COC(=O)c1cccnc1)c1cccnc1", "Potency": "inactive"}, {"smiles": "C[C@]1(Cn2ccnn2)[C@H](C(=O)O)N2C(=O)C[C@H]2S1(=O)=O", "Potency": "inactive"}, {"smiles": "CC(C)NCC(O)COc1ccc(COCCOC(C)C)cc1", "note": "(stereo not given)", "Potency": "inactive"}, {"smiles": "Nc1ccc(C(=O)NCC(=O)O)cc1", "Potency": "inactive"}, {"smiles": "N[C@@H](CSCCCO)C(=O)O", "Potency": "inactive"}, {"smiles": "CN(C)C(=S)SC(=S)N(C)C", "Potency": "1.41 µM (active)"}, {"smiles": "C=CC[N+]1([C@H]2C[C@H]3[C@@H]4CC[C@H]5C[C@H](OC(C)=O)[C@@H](N6CCCCC6)C[C@]5(C)[C@H]4CC[C@]3(C)[C@H]2OC(=O)CC)CCCCC1", "Potency": "inactive"}, {"smiles": "CCCCC/C=C\\C/C=C\\CCCCCCCC(=O)NC(C)c1ccccc1", "note": "(stereo not given)", "Potency": "inactive"}, {"smiles": "Cc1ccc(O)cc1", "Potency": "inactive"}, {"smiles": "CN1C(=O)CC(c2ccccc2)C1=O", "note": "(stereo not given)", "Potency": "inactive"}, {"smiles": "O=C(O)CCC(=O)OC[C@@H](NC(=O)C(Cl)Cl)[C@H](O)c1ccc([N+](=O)[O-])cc1", "Potency": "inactive"}, {"smiles": "CCCCC1(COC(=O)CCC(=O)O)C(=O)N(c2ccccc2)N(c2ccccc2)C1=O", "Potency": "inactive"}, {"smiles": "Cc1c(N(C)C)c(=O)n(-c2ccccc2)n1C", "Potency": "inactive"}, {"smiles": "Cc1cc(=O)oc2cc(O)ccc12", "Potency": "inactive"}, {"smiles": "Nc1ccc(S(=O)(=O)Nc2cnc3ccccc3n2)cc1", "Potency": "inactive"}, {"smiles": "C=CCCCCCCCCC(=O)O", "Potency": "inactive"}]}, {"experiment": "Primary qHTS for Huh7 cytotoxicity: counterscreen for inhibitors of MERS-S pseudotyped particle cell entry (AID 1479147)", "settings": "cell viability read-out; series mostly up to 57.1 µM", "values": [{"smiles": "OC(CCN1CCCCC1)(c1ccccc1)C1CC2C=CC1C2", "note": "(stereo not given)", "Potency": "inactive"}, {"smiles": "CN(C)CCn1nnnc1SCC1=C(C(=O)O)N2C(=O)[C@@H](NC(=O)Cc3csc(N)n3)[C@H]2SC1", "Potency": "inactive"}, {"smiles": "COc1cc(OC)cc(OC)c1", "Potency": "inactive"}, {"smiles": "CC(C)(C)CC(=O)OCC(=O)[C@@]1(O)CC[C@H]2[C@@H]3CCC4=CC(=O)C=C[C@]4(C)[C@H]3[C@@H](O)C[C@@]21C", "Potency": "inactive"}, {"smiles": "CO/N=C(/C(=O)N[C@@H]1C(=O)N2C(C(=O)O)=C(Cn3nnc(C)n3)CS[C@H]12)c1csc(N)n1", "Potency": "inactive"}, {"smiles": "O=C(O)CCc1nc(-c2ccccc2)c(-c2ccccc2)o1", "Potency": "inactive"}, {"smiles": "O=[N+]([O-])c1nccn1CO[C@@H](CO)[C@H](O)CO", "Potency": "inactive"}, {"smiles": "CC(C)c1cc2c(cc1S(=O)(=O)O)[C@@]1(C)CCC[C@@](C)(C(=O)O)[C@@H]1CC2", "Potency": "inactive"}, {"smiles": "CC1(C)[C@H](C(=O)O)N2C(=O)C[C@H]2S1(=O)=O", "Potency": "inactive"}, {"smiles": "O=C(CCCCCCCCC#CI)Oc1ccccc1", "Potency": "inactive"}, {"smiles": "C[N+]1(CC2COC(c3ccccc3)(c3ccccc3)O2)CCCCC1", "note": "(stereo not given)", "Potency": "inactive"}, {"smiles": "C[C@H](N)C(=O)N[C@@H](C)C(=O)NC1[C@H]2CN(c3nc4c(cc3F)c(=O)c(C(=O)O)cn4-c3ccc(F)cc3F)C[C@@H]12", "note": "(stereo not given in full)", "Potency": "inactive"}, {"smiles": "CC(=O)OCC(=O)[C@@]1(O)CCC2C3CCC4=CC(=O)CC[C@]4(C)C3[C@@H](O)C[C@@]21C", "note": "(stereo not given in full)", "Potency": "inactive"}, {"smiles": "Cc1cc(C(C)(C)C)c(O)c(C)c1CC1=NCCN1", "Potency": "inactive"}, {"smiles": "CC(=O)Oc1c(C)c(C)c2c(c1C)CC[C@@](C)(CCC[C@H](C)CCC[C@H](C)CCCC(C)C)O2", "Potency": "inactive"}, {"smiles": "CCN[C@H]1C[C@H](C)S(=O)(=O)c2sc(S(N)(=O)=O)cc21", "Potency": "inactive"}, {"smiles": "Cc1cccc(N(C)C(=S)Oc2ccc3c(c2)C2CCC3C2)c1", "note": "(stereo not given)", "Potency": "inactive"}, {"smiles": "CC1(C)O[C@@H]2C[C@H]3[C@@H]4CCC5=CC(=O)CC[C@]5(C)[C@@]4(F)[C@@H](O)C[C@]3(C)[C@]2(C(=O)CCl)O1", "Potency": "inactive"}, {"smiles": "CSc1ccc(C(=O)c2[nH]c(=O)[nH]c2C)cc1", "Potency": "inactive"}, {"smiles": "O=C(O)/C=C/c1ccc(Cn2ccnc2)cc1", "Potency": "inactive"}, {"smiles": "NC(=O)C1(N2CCCCC2)CCN(CCCC(=O)c2ccc(F)cc2)CC1", "Potency": "inactive"}, {"smiles": "Cc1c(C)c2c(c(C)c1OC(=O)CCC(=O)OCCO)CC[C@@](C)(CCC[C@H](C)CCC[C@H](C)CCCC(C)C)O2", "Potency": "inactive"}, {"smiles": "O=C(O)C(=O)Nc1cccc(-c2nn[nH]n2)c1", "Potency": "inactive"}, {"smiles": "O=C1c2ccccc2C(=O)C1c1ccccc1", "Potency": "inactive"}, {"smiles": "O=C(OCC(COC(=O)c1cccnc1)(COC(=O)c1cccnc1)COC(=O)c1cccnc1)c1cccnc1", "Potency": "inactive"}, {"smiles": "C[C@]1(Cn2ccnn2)[C@H](C(=O)O)N2C(=O)C[C@H]2S1(=O)=O", "Potency": "inactive"}, {"smiles": "CC(C)NCC(O)COc1ccc(COCCOC(C)C)cc1", "note": "(stereo not given)", "Potency": "inactive"}, {"smiles": "Nc1ccc(C(=O)NCC(=O)O)cc1", "Potency": "inactive"}, {"smiles": "N[C@@H](CSCCCO)C(=O)O", "Potency": "inactive"}, {"smiles": "CN(C)C(=S)SC(=S)N(C)C", "Potency": "3.16 µM (active)"}, {"smiles": "C=CC[N+]1([C@H]2C[C@H]3[C@@H]4CC[C@H]5C[C@H](OC(C)=O)[C@@H](N6CCCCC6)C[C@]5(C)[C@H]4CC[C@]3(C)[C@H]2OC(=O)CC)CCCCC1", "Potency": "inactive"}, {"smiles": "CCCCC/C=C\\C/C=C\\CCCCCCCC(=O)NC(C)c1ccccc1", "note": "(stereo not given)", "Potency": "inactive"}, {"smiles": "Cc1ccc(O)cc1", "Potency": "inactive"}, {"smiles": "CN1C(=O)CC(c2ccccc2)C1=O", "note": "(stereo not given)", "Potency": "inactive"}, {"smiles": "O=C(O)CCC(=O)OC[C@@H](NC(=O)C(Cl)Cl)[C@H](O)c1ccc([N+](=O)[O-])cc1", "Potency": "inactive"}, {"smiles": "CCCCC1(COC(=O)CCC(=O)O)C(=O)N(c2ccccc2)N(c2ccccc2)C1=O", "Potency": "inactive"}, {"smiles": "Cc1c(N(C)C)c(=O)n(-c2ccccc2)n1C", "Potency": "inactive"}, {"smiles": "Cc1cc(=O)oc2cc(O)ccc12", "Potency": "inactive"}, {"smiles": "Nc1ccc(S(=O)(=O)Nc2cnc3ccccc3n2)cc1", "Potency": "inactive"}, {"smiles": "C=CCCCCCCCCC(=O)O", "Potency": "inactive"}]}]}
